Hit rate of the full screen: of about 5,500 compounds, about 2,000 (36%) were called active. Another 18% or so got no clear call; they are omitted. Rule as the data show it: active = normalized growth mostly below about 0.91 (no sharp cut-off); inconclusive = no clear call, values can overlap the other calls; inactive = mostly above about 0.92. This is one part of the list.
Test: chemical genetic growth profiling, strain panel (AID 1159580);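 also: tested at 20 µM; growth read once vehicle control cultures reached saturation at 30 °C; 1 = growth at the plate median or of vehicle wells; lower values mean less growth of the strain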
Settings: S. cerevisiae deletion strains, growth OD

Measured: normalized growth

CC(C)(C=O)Cc1cc(C(C)(C)C)c(O)c(C(C)(C)C)c1
inactive: locus YAL013W, strain DEP1, stronger effect = lower value 1.02 | locus YAL040C, strain CLN3, stronger effect = lower value 0.968 | locus YER002W, strain NOP16, stronger effect = lower value 0.98 | locus YGR078C, strain PAC10, stronger effect = lower value 1 | locus YMR307W, strain GAS1, stronger effect = lower value 1.02 | locus YNL128W, strain TEP1, stronger effect = lower value 1.02 | locus YNL175C, strain NOP13, stronger effect = lower value 1.02 | locus YNL197C, strain WHI3, stronger effect = lower value 0.989 | locus YNL224C, strain SQS1, stronger effect = lower value 1 | locus YNL322C, strain KRE1, stronger effect = lower value 0.994 | locus YOR083W, strain WHI5 (second series), stronger effect = lower value 1.01 | locus YPL055C, strain LGE1, stronger effect = lower value 1.01
